In PubChem BioAssay (NCATS):
Values joined by “and” are separate entries in the source; they are usually repeats but may differ in a detail not shown here. Equal entries are not always repeated. Records with an inconclusive call do not appear. Values without a mark were called inactive. Active and inactive are the calls of the source. Calls follow the shape of the dose curve; as a rule, active = well fitted activation curve with a large enough effect; inconclusive = small, poorly fitted or top-dose-only effect; inactive = no such curve, though single readings can be large or run the other way.

Molecular target: Cellular tumor antigen p53 (Homo sapiens) (UniProt P04637)
Sequence (P04637 whole entry, looked up): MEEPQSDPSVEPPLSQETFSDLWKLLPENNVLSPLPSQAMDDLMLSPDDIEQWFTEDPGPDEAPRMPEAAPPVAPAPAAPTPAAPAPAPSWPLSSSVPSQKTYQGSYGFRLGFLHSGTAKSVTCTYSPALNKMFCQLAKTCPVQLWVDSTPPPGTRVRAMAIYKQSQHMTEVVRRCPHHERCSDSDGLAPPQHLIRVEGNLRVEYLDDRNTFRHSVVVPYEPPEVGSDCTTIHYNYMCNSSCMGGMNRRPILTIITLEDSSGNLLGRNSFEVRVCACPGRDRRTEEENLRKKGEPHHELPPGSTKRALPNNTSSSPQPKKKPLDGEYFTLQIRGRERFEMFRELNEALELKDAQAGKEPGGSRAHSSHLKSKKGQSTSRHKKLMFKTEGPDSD
Experiment: Primary qHTS for small molecule compounds that upregulate eGFP-tagged delta133p53alpha (in N-terminal) cells. (AID 2060322); also: nearly all actives have a fitted effect of over 75% in size;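 as to activation: series mostly up to about 56 µM; 0% = DMSO vehicle and 100% = reference activator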
Conditions: NCI-H358 eGFP-delta133p53alpha fluorescence, 24 h; activation: stronger effect = higher value
Method in brief: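 NCI-H358 cells pre-induced 24 h with 10 ng/ml doxycycline for eGFP-delta133p53alpha, plated dox-free and exposed 24 h at 37C to titrated compounds. Fixed, Hoechst-stained; gated GFP peak intensity by laser scanning cytometry, normalized to DMSO (0%) and 57.5 uM 5-azacytidine (100%).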
Potency is read from the fitted curve at half-maximal effect.

Question: With `COc1cc(OC)cc(C(=O)Nc2ccc(Cl)c(-c3nc4ccc(N(C)C)cc4[nH]3)c2)c1` as the molecule, how does the activation read?
Answer: The activation was -11.5%.

Question: With `C[C@@H]1O[C@@H](O[C@H]2[C@H](O)[C@@H](O)[C@H](OC[C@H]3O[C@@H](OC(=O)[C@]45CCC(C)(C)C[C@H]4C4=CCC6[C@@]7(C)CC[C@H](O[C@@H]8OC[C@H](O)[C@H](O[C@@H]9O[C@H](CO)[C@@H](O)[C@H](O)[C@H]9O)[C@H]8O)[C@@](C)(CO)C7CC[C@@]6(C)[C@]4(C)CC5)[C@H](O)[C@@H](O)[C@@H]3O)O[C@@H]2CO)[C@H](O)[C@H](O)[C@H]1O` (stereo not given in full) as the molecule, how does the activation read?
Answer: Its activation is -10.7%.

Question: With `Cc1ccc(S(=O)(=O)N2CCC[C@H]2c2ccc(F)cc2)cc1` as the molecule, how does the activation read?
Answer: Its activation is 8.93%.

Question: For `CN(C)C/C=C/C(=O)Nc1cc2c(Nc3ccc(F)c(Cl)c3)ncnc2cc1OC1CCOC1` (stereo not given), which Potency is on record?
Answer: Its Potency is 7.57 µM (active).

Question: Which activation does the source give for `O=C(O)/C=C/c1ccc2occc2c1O[C@@H]1O[C@H](CO)[C@@H](O)[C@H](O)[C@H]1O` here?
Answer: Its activation is 8.4%.

Question: `O=C(Nc1cc(C(F)(F)F)ccc1N1CCCCC1)c1ccncc1` was tested. Which activation did it give?
Answer: Its activation is -17.9%.

Question: Which activation does the source give for `OCCc1ccc(O[C@@H]2O[C@H](CO)[C@@H](O)[C@H](O)[C@H]2O)cc1` here?
Answer: The activation was -7.14%.

Question: With `O=C(/C=C/c1ccc(O)cc1)OCC1OC(O)C(OC2OC(CO)C(O)C(O)C2O)C(O)C1O` (stereo not given) as the molecule, how does the activation read?
Answer: Its activation is -13%.

Question: With `CC(=O)OC1CC2(C)C3=CCC4(C)C5C(O)C(O)C(C(C)C)C5(C)CCC4(C)C3CCC2C(C)(C)C1OC1OC(CO)C(O)C(O)C1O` (stereo not given) as the molecule, how does the activation read?
Answer: The activation was -1.53%.

Question: With `CC1(C)CC[C@]2(C(=O)O[C@@H]3O[C@H](CO)[C@@H](O)[C@H](O)[C@H]3O)CC[C@]3(C)C(=CCC4[C@@]5(C)CC[C@H](O[C@@H]6O[C@H](C(=O)O)[C@@H](O[C@@H]7O[C@H](CO)[C@@H](O)[C@H](O)[C@H]7O)[C@H](O)[C@H]6O[C@@H]6O[C@H](CO)[C@@H](O)[C@H](O)[C@H]6O)C(C)(C)C5CC[C@]43C)C2C1` (stereo not given in full) as the molecule, how does the activation read?
Answer: The activation was -29.8%.

Question: `C=C(C)[C@@H]1CC[C@]2(C)CC[C@]3(C)[C@H](CC[C@@H]4[C@@]5(C)CC[C@@H](O)C(C)(C)[C@@H]5CC[C@]43C)[C@@H]12` was tested. Which activation did it give?
Answer: Its activation is 17.6%.

Question: For `C=C1C[C@]23C[C@H]1CC[C@H]2[C@@]12CC[C@H](O)[C@@](C)(C(=O)O1)[C@H]2[C@@H]3C(=O)O`, which activation is on record?
Answer: The activation was 5.34%.

Question: `O=C(OCCOCCO)c1ccccc1Nc1cccc(C(F)(F)F)c1` was tested. Which activation did it give?
Answer: Its activation is -13% and -1.67%.

Question: With `COC1=CC(=O)O[C@@H](CCc2ccccc2)[C@@H]1O` as the molecule, how does the activation read?
Answer: The activation was -13%.

Question: How did the activation turn out when `COC(=O)/C=C/C=C/C(=O)OC1C=C2COC(=O)C2(O)C2(C)CCCC(C)(C)C12` (stereo not given) was run?
Answer: Its activation is -4.58%.

Question: How did the activation turn out when `COc1cc(C(=O)OC(COCCC(C)C)CN2CCOCC2)cc(OC)c1OC` (stereo not given) was run?
Answer: The activation was 14.3%.

Question: Which activation does the source give for `CC(=O)NC(CCC(=O)O)C(=O)NCCc1ccc(O)cc1` (stereo not given) here?
Answer: The activation was -14.5%.

Question: How did the activation turn out when `C=C1CC2[C@@]3(C)C=CC(=O)C(C)(C)C3=C(O)C(=O)[C@@]2(C)C2(C(=O)OC)C(=O)C(C)OC(=O)[C@@]12C` (stereo not given in full) was run?
Answer: Its activation is -3.82%.

Question: Which activation does the source give for `COCC1OC(OC(C)(C)C2CCC3(C)C=C(C4CCC5C4(C)CC(O)C4OC(C(C)(C)OC6OC(CO)C(O)C(O)C6NC(C)=O)CCC45C)CCC3O2)C(NC(C)=O)C(O)C1O` (stereo not given) here?
Answer: Its activation is -16.8%.

Question: `CC1=CCC(C(C)(C)O[C@@H]2O[C@H](CO[C@@H]3O[C@@H](C)[C@H](O)[C@@H](O)[C@H]3O)[C@@H](O)[C@H](O)[C@H]2O)CC1` (stereo not given in full) was tested. Which activation did it give?
Answer: The activation was -6.11%.

Question: `OC[C@H]1O[C@H](O[C@]2(CCl)O[C@H](CCl)[C@@H](O)[C@@H]2O)[C@H](O)[C@@H](O)[C@H]1Cl` was tested. Which activation did it give?
Answer: The activation was -5.86% and -10%.

Question: Which activation does the source give for `COc1ccc2nccc(C(=O)CC[C@@H]3CCN(CC#Cc4cc(F)cc(F)c4F)C[C@@H]3C(=O)O)c2c1` here?
Answer: Its activation is 7.64%.

Question: For `Cc1cc(N2CCN(C(=O)Oc3ccc(-c4ccccc4)cn3)CC2)c2ccccc2n1`, which activation is on record?
Answer: Its activation is -10.3%.

Question: With `CC(C)C(=O)O[C@@H]1[C@@H](O)[C@@H](O[C@H]2O[C@H](CO)[C@@H](O)[C@H](O)[C@H]2O)O[C@H](CO)[C@H]1O` as the molecule, how does the activation read?
Answer: Its activation is 3.82%.

Question: With `CCC/C=C/C(=O)O[C@H]1CC(C)(C)CC2[C@]13[C@H](O)O[C@@]21CCC2[C@@]4(C)CC[C@H](O[C@@H]5O[C@H](C(=O)O)[C@@H](O)[C@H](O[C@@H]6O[C@H](CO)[C@H](O)[C@H](O)[C@H]6O[C@@H]6O[C@@H](C)[C@H](O)[C@@H](O)[C@H]6O[C@@H]6OC[C@](O)(CO)[C@H]6O)[C@H]5O[C@@H]5O[C@H](CO)[C@H](O)[C@H](O)[C@H]5O)C(C)(C)C4CC[C@@]2(C)[C@]1(C)C[C@H]3OC(C)=O` (stereo not given in full) as the molecule, how does the activation read?
Answer: The activation was -4.58%.

Question: With `Nc1nc(-n2cc(C(=O)O)c(=O)c3cc(F)c(N4CC(O)C4)c(Cl)c32)c(F)cc1F` as the molecule, how does the activation read?
Answer: Its activation is 13%.

Question: For `C=C1CC[C@@H]2C(C)(C)CCC[C@@]2(C)[C@@H]1CC/C(=C/C(=O)OC)COC(C)=O`, which activation is on record?
Answer: Its activation is -31.3%.

Question: For `CC(C(=O)Nc1cc(C#N)ccc1CCCC(=O)O)c1ccc(F)c2ccccc12` (stereo not given), which activation is on record?
Answer: Its activation is 17.9%.

Question: Which activation does the source give for `COC(=O)C[C@@H]1C(C(=O)O)=CO[C@@H](O[C@@H]2O[C@H](CO)[C@@H](O)[C@H](O)[C@H]2O)/C1=C\COC(=O)/C=C\c1ccccc1` here?
Answer: The activation was 26%.

Question: `C=CC1(C)CC(O)C(C(=C)C(=O)OC)C(O)C1C(=C)CO` (stereo not given) was tested. Which activation did it give?
Answer: The activation was -14.5%.

Question: How did the activation turn out when `Cc1ccc2c(n1)Oc1ccc(C(C)C(=O)OCC(=O)N(C)C)cc1C2` (stereo not given) was run?
Answer: The activation was -12.6% and -10.9%.

Question: For `CCOC(=O)c1cc(C#N)c(N2CCC(C(=O)NS(=O)(=O)Cc3ccccc3)CC2)nc1C`, which activation is on record?
Answer: The activation was 5.67%.

Question: For `O=C(CSc1nc2ccccc2c(=O)n1-c1ccccc1)Nc1ccc2c(c1)CCC2`, which activation is on record?
Answer: Its activation is 5.67%.

Question: With `OC[C@@]1(O)CO[C@H](OC[C@H]2O[C@@H](OC(CCCCc3ccc(O)cc3)CCc3ccc(O)cc3)[C@H](O)[C@@H](O)[C@@H]2O)[C@@H]1O` (stereo not given in full) as the molecule, how does the activation read?
Answer: Its activation is -1.53%.

Question: With `CC(C(=O)O)C1CCC2(C)C3C(=O)C=C4C(CCC(=O)C4(C)C)C3(C)CCC12C` (stereo not given) as the molecule, how does the activation read?
Answer: Its activation is -15.2%.

Question: For `COC1CC(O[C@H]2CC[C@@]3(C)C(CCC4C3[C@H](OC(C)=O)[C@@H](OC(=O)/C=C/c3ccccc3)[C@]3(C)C(C(C)=O)CC[C@]43O)C2)OC(C)C1OC1CC(OC)C(OC2CC(OC)C(OC3OC(C)C(OC4OC(CO)C(O)C(O)C4O)C(OC)C3O)C(C)O2)C(C)O1` (stereo not given in full), which activation is on record?
Answer: Its activation is -13%.

Question: Which activation does the source give for `CC1(C)CC2=C3C=CC4C5(C)CCC(O)C(C)(C)C5CCC4(C)C3(C)CCC2(C)C(O)C1` (stereo not given) here?
Answer: Its activation is -8.04%.

Question: For `COC1C=C(C)C(O)(CO)C2(C)CCCC(C)(C)C12` (stereo not given), which activation is on record?
Answer: The activation was 13%.

Question: For `C[C@@H]1CCC2C(C)(C)[C@H](O)CC[C@]2(C)[C@@]12Cc1c(O)cc3c(c1O2)CNC3=O` (stereo not given in full), which activation is on record?
Answer: Its activation is -20.6%.

Question: Which activation does the source give for `O=C(O[C@@H]1O[C@H](CO)[C@@H](O)[C@H](O)[C@H]1O)c1c(O)cc(O)cc1/C=C/c1ccccc1` here?
Answer: The activation was -23.7%.
